Data on 17 targets can be found in the supplement of paper PMC10849652.

The full data set covers some 8,800 targets. This sample favours those with a hit. About 0.5% of all pairs of compound and target were hits. Values without a mark were called inactive.

Chain of UniProt Q8TDI8 (Q8TDI8 whole entry, looked up): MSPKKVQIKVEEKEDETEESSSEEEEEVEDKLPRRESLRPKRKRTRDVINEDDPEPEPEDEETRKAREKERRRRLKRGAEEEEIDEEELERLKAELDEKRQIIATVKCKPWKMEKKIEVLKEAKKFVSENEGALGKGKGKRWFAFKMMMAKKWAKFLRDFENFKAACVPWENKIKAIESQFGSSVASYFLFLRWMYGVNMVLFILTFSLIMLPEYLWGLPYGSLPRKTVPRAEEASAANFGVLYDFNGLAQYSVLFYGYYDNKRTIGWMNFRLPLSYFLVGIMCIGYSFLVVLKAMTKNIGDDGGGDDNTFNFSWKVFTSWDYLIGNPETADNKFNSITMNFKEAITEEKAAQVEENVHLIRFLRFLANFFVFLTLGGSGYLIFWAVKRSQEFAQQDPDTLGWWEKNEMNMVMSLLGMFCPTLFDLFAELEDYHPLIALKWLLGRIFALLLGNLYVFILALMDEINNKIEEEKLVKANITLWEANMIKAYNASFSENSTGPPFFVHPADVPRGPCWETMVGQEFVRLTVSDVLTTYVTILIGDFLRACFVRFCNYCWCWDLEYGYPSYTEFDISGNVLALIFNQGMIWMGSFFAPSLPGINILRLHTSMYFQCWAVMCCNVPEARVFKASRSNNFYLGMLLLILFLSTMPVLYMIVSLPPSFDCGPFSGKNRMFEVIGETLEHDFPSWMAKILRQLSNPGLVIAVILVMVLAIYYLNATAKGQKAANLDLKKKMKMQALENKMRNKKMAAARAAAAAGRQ
Chain of UniProt P15884 (P15884 whole entry, looked up): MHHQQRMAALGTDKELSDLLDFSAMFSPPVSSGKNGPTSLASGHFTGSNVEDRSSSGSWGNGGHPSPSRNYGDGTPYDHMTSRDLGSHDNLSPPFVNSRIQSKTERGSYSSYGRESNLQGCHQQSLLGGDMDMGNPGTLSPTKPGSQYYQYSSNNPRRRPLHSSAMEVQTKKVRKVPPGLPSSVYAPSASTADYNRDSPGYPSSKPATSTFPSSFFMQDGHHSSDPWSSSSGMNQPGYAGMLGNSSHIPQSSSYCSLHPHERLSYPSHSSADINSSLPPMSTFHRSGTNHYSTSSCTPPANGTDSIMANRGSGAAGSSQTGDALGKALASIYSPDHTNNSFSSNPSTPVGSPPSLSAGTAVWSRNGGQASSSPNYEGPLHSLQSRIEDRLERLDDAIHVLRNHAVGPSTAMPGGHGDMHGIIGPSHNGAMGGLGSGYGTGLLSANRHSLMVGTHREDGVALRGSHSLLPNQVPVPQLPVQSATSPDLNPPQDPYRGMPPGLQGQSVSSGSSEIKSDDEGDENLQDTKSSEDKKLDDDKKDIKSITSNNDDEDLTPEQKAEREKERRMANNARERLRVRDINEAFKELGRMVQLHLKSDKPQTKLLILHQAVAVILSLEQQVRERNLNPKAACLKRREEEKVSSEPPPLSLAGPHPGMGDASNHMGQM
Chain of UniProt Q6Q0C0 (Q6Q0C0 whole entry, looked up): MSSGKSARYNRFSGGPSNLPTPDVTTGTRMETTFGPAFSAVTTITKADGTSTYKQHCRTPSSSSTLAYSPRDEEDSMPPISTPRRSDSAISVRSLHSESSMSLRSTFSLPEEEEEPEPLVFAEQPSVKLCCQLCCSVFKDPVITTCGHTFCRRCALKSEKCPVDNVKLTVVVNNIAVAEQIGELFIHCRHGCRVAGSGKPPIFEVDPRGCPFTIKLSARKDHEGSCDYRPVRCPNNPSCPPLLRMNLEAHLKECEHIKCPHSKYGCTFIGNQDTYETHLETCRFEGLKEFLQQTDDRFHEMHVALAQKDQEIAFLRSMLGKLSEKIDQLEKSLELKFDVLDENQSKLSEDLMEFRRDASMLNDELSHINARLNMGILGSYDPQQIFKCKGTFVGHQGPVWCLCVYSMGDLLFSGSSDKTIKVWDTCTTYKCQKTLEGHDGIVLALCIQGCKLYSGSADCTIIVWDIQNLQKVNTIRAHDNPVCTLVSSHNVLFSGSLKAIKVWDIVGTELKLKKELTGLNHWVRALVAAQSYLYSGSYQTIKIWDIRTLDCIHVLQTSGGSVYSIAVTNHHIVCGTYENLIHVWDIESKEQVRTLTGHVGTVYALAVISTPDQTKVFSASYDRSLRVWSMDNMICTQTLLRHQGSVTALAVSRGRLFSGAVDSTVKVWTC
Chain of UniProt Q04726 (Q04726 whole entry, looked up): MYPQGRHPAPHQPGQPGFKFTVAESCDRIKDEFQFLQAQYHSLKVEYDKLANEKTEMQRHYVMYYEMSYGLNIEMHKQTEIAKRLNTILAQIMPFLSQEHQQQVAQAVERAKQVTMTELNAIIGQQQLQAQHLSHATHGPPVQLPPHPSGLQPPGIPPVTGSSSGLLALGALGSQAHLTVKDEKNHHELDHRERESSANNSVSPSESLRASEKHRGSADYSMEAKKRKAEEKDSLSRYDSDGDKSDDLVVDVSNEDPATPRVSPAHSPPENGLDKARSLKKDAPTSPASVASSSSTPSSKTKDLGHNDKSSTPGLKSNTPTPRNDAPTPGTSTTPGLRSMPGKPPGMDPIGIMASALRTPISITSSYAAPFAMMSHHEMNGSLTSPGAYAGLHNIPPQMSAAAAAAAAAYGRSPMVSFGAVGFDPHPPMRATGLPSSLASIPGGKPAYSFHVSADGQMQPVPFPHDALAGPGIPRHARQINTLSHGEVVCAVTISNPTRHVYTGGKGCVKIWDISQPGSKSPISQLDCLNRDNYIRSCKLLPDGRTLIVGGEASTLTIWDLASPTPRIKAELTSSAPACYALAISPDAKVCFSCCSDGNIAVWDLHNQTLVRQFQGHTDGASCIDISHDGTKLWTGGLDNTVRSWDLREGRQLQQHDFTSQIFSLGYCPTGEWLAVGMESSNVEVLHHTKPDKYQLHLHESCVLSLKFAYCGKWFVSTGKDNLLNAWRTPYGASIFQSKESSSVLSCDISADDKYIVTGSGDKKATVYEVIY
Chain of UniProt P62328 (P62328 whole entry, looked up): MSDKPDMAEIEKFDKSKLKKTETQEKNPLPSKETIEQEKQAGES
Chain of UniProt Q86SX3 (Q86SX3 whole entry, looked up): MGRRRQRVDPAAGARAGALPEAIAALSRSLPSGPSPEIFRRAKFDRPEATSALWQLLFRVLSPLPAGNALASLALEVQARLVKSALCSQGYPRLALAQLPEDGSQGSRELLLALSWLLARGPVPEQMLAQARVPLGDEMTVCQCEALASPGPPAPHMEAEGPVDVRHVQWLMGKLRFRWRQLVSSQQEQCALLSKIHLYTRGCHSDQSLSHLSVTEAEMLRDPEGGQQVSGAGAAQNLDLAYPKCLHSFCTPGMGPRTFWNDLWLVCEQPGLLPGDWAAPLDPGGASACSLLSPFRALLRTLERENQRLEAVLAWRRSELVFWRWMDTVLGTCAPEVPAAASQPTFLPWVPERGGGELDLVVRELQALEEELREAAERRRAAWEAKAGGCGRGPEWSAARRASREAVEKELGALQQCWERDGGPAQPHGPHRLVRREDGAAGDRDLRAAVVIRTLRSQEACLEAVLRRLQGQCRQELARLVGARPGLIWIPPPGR
Chain of UniProt P04350 (P04350 whole entry, looked up): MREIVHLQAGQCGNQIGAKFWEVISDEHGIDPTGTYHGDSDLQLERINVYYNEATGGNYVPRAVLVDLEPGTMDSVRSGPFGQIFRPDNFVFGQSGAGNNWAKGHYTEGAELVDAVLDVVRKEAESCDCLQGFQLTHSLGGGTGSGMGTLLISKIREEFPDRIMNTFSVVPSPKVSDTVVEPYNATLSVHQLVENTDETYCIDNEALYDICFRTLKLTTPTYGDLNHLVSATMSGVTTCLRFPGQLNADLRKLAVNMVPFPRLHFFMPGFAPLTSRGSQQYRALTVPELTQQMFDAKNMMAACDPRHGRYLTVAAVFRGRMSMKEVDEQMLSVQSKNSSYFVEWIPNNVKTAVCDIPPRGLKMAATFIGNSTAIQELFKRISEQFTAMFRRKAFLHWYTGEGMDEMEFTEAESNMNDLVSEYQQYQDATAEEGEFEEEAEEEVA
Chain of UniProt P55851 (P55851 whole entry, looked up): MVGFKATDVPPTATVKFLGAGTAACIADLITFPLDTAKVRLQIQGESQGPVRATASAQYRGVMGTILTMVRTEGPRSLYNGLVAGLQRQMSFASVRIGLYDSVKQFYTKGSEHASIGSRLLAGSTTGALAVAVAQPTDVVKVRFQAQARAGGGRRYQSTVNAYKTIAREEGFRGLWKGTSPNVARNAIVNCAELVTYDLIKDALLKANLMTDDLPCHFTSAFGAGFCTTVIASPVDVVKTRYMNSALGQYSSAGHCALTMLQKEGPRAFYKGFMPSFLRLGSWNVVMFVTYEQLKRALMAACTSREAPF
Chain of UniProt O60637 (O60637 whole entry, looked up): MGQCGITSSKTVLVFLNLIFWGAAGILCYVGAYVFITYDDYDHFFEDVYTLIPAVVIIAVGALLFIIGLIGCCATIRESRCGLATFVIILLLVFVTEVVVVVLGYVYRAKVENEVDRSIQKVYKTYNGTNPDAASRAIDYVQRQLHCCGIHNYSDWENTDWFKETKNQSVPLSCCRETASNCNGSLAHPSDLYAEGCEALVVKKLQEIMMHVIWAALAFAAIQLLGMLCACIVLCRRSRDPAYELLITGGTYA
Chain of UniProt Q9H6P5 (Q9H6P5 whole entry, looked up): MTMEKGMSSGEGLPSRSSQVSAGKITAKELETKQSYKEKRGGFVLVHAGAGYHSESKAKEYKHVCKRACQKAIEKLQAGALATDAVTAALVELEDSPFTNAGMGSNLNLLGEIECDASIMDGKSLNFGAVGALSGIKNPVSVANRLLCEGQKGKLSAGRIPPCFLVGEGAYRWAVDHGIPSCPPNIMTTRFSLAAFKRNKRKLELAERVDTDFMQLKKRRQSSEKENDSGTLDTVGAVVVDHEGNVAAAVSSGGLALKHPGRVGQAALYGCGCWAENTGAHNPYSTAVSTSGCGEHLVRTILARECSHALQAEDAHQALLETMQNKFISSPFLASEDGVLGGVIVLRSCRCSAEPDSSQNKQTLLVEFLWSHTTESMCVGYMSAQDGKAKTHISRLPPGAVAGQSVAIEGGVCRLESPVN

Compound in the test: CC1=C(C(CC(=O)N1)C2=CC=C(C=C2)C(F)(F)F)C(=O)NC3=C(C=C4C(=C3)C=NN4)F
Description: log2 fold change, soluble protein after heating vs DMSO (PISA); higher = thermal stabilisation; K562 lysate, 10 uM; active = over 0.2 and 3.5 SD of the protein, either way, in both replicates (recomputed). An outline of the steps: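 Values give the log-two fold change in thermal stability against solvent controls, from duplicates. Crude K562 extract at 1 mg/mL protein, made by dounce homogenisation in PBS pH 7.4 with 1 mM MgCl2, was treated with 10 μM compound for 30 min. After 3 min heating across 48°C-58°C, aliquots were pooled, adjusted to 0.5% NP-40 at 4°C and centrifuged at 21,000xg for 90 min. The supernatant was measured by TMTpro 16plex LC-MS/MS with channel sums equalised.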
As for UBAP2 (UniProt Q5JV08), the log2 fold change is -0.097.

TASP1 (UniProt Q9H6P5): the log2 fold change is 0.089.

As for TPD52L2 isoform 3 (UniProt O43399), the log2 fold change is -0.007.

Turning to TNFAIP3 (UniProt P21580), the log2 fold change is 0.003.

For TRAF7 (UniProt Q6Q0C0), the log2 fold change is 0.023.

Turning to TEC (UniProt P42680), the log2 fold change is -0.023.

As for TUBB4A (UniProt P04350), the log2 fold change is 0.009.

Turning to TSPAN3 (UniProt O60637), the log2 fold change was -0.173.

As to TLE3 isoform 5 (UniProt Q04726), the log2 fold change was 0.138.

Take UBAP2L isoform 1 (UniProt Q14157): the log2 fold change is 0.114.

Regarding TCF4 (UniProt P15884), the log2 fold change is 0.007.

With TMSB4X (UniProt P62328), the log2 fold change was 0.122.

On to TEDC1 (UniProt Q86SX3), for which the log2 fold change was 0.

On to U2AF1L5 (UniProt P0DN76), for which the log2 fold change was -0.008.

With TMC1 (UniProt Q8TDI8), the log2 fold change was -0.034.

As to UCP2 (UniProt P55851), the log2 fold change is 0.073.

Turning to TUBGCP5 (UniProt Q96RT8), the log2 fold change is 0.009.
